Screening data from PubChem BioAssay.
Only some compounds are listed: those with a hit (about 14% of all), similar ones and a draw of the others.
Pf growth 48h = Primary qHTS for delayed death inhibitors of the malarial parasite plastid, 48 hour incubation | AID 504832, 2011 | actives 5.9% (n = 310,000) | P. falciparum luciferase growth in erythrocytes, 48 h | Potency, µM (series often up to 28.7 µM), inactives show at the top dose activity change, negative = inhibition, hits mostly inhibitors; also: potency is read from the fitted curve at half-maximal effect
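Read-out is firefly luciferase luminescence from an integrated reporter in P. falciparum, so falling signal marks reduced parasite growth. Infected erythrocytes were at 2% hematocrit and 0.1% parasitemia (final) in Albumax-supplemented RPMI 1640.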
LASV entry inh = qHTS for Inhibitors of binding or entry into cells for Lassa Virus; Lassa virus pseudotype entry inhibition, cell reporter; Potency, µM (series often up to 37.9 µM), for inactives: top-dose activity change, negative = inhibition, most hits filed as inhibitors; actives 1.2% (n = 300,000); calls by dose curve; tested in HEK293 cells; also: potency is read from the fitted curve at half-maximal effect; nearly all actives have a fitted effect of over 50% in size
Marburg entry inh = qHTS for inhibitors of binding or entry into cells for Marburg Virus | actives 1.8% (n = 300,000) | Marburg virus pseudotyped entry inhibition, cell reporter | AID 540276, 2011 | Potency, µM (series often up to 37.8 µM), inactives show top-dose activity change, negative = inhibition, actives largely listed as inhibitors; calls by dose curve; tested in HEK293 cells; also: potency is read from the fitted curve at half-maximal effect
HCMV inh = qHTS Assay for inhibitors of the human cytomegalovirus (HCMV). activity change, negative = inhibition, % at 57.5 µM. AID 1259415, 2018. HFF cells, HCMV-luciferase reporter, 72 h; active compounds read low. actives 4.5% (n = 410,000); in the data active = activity change below about -60%; inconclusive = no clear call, values can overlap the other calls; inactive = above about -39%
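Two compound doses tested in HFFs infected with HCMV-luciferase, MOI 1 PFU/cell, 72 h at 37C. Lysate luminescence read with OneGlo; data normalized against buffer-only and 10uM Salinomycin inhibitor controls.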
HCV inh = qHTS Assay for Inhibitors of Hepatitis C Virus (HCV); Huh7.5.1 HCVcc-Cre infection, luciferase reporter, 44 h; Potency, µM (series often up to 41.8 µM), inactives show at the top dose activity change, negative = inhibition, most hits filed as inhibitors; actives 3.4% (n = 340,000); AID 651820, 2012; also: potency is read from the fitted curve at half-maximal effect
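Cells seeded at 1,000/well and cultured 4 h, then compounds added followed by HCVcc-Cre virus (~0.5 moi). After 44 h further culture, luciferase substrate was added, plates held 15 min at room temperature, and luminescence read for 15 sec.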
Pf growth 96h = Primary qHTS for delayed death inhibitors of the malarial parasite plastid, 96 hour incubation | Potency, µM (series often up to 28.7 µM), for inactives: at the highest dose activity change, negative = inhibition, usual class: inhibitors | AID 504834, 2011 | actives 6.9% (n = 320,000) | P. falciparum luciferase reporter growth, 96 h; also: potency is read from the fitted curve at half-maximal effect
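Delayed-death screen, second-generation endpoint: infected erythrocytes, 2% hematocrit, 0.05% parasitemia final; 96 hours at 37 C, 5% CO2; luciferase detection reagent; luminescence decrease equals reduced growth.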
* marks the source's active call; other numbers are inactive results; u = inconclusive; x = no result given; ! = repeats disagree; [ ] = remark or other dose. Unless noted, calls follow the shape of the dose curve; as a rule, active = well fitted inhibition curve with a large enough effect; inconclusive = small, poorly fitted or top-dose-only effect, or another doubt; inactive = no such curve, though single readings can be large or run the other way. % is scaled to controls: 0 for no effect and ±100 for the full control effect.

SMILES | Pf growth 48h | LASV entry inh | Marburg entry inh | HCMV inh | HCV inh | Pf growth 96h
CN(CC(=O)Nc1cccc(F)c1)C(=O)c1ccccc1OCCOc1ccccc1 | u | u | -7% | 1 | -20% | u
CCSc1nnc(NC(=O)CCNS(=O)(=O)c2cc(Br)cnc2N)s1 | u | 0% | -3% | 24 | 18% | 9.3µM*
O=c1[nH][nH]c2c1[C@H](c1ccc(Cl)cc1)O[C@H](C1CCCCC1)C2 | x | x | x | -4 | x | x
CCOc1ccc(CNC(=O)C(=O)c2cn(CC(=O)N3CCOCC3)c3ccccc23)cc1OC | 35% | 1% | 12% | 23 | -14% | -25%
Cc1cccc(CN(CC(=O)N/N=C/c2ccco2)S(=O)(=O)c2ccc(Cl)cc2)c1 | x | u | -6% | -33 | -15% | -21%
c1ccc(-c2cc(-c3ccccc3)[n+](-c3ccccc3)c(-c3ccccc3)c2)cc1 | 0.29µM* | u | u | -101* | u | 0.37µM*
Cc1ccc(C(=O)c2cc([N+](=O)[O-])ccc2N2CCCCC2)cc1 | u | u | u | -85* | -13% | 35%
CCOC(=O)c1cnc(-n2nc(C)cc2C)nc1Nc1ccc2c(c1)OCO2 | 12% | x | -5% | x | x | 15µM*
O=c1n(Cc2ccc(Cl)cc2)nc2n1-c1ccccc1OC2 | x | 1%[46.1 µM] | 23%[46.1 µM] | 9 | x | x
CC(=O)Nc1ccc(NC(=O)CCN2C(=O)c3ccccc3C2=O)cc1 | 45% | x | x | 17 | 15% | u
O=C(NCCc1ccccc1)c1ccc(CSc2nc3ccncc3n2Cc2ccccc2F)cc1 | x | x | u | -33 | x | x
C#CCOCCOCCOCCNc1nc(N2CCN(C(=O)[C@H](CCC(=O)O)n3cc(C(N)CO)nn3)CC2)nc(N2CCN(C(=O)[C@H](Cc3ccc(O)cc3)n3cc(C(N)CC(C)C)nn3)CC2)n1 (some centres undefined) | 44% | x | x | x | x | 44%
CCOC(=O)[C@H]1[C@H]2COc3cc(OC)ccc3[C@@H]2N2C(=O)CN(Cc3ccc(OC)cc3)C(=O)[C@@]12C | 12µM* | x | 0% | -4 | u | u
COc1ccc(N2CCN(C(=O)Cc3csc(NC(=O)Nc4ccccc4OC)n3)CC2)cc1 | 7.4µM* | u | u | u | u | u
O=C(c1cc(S(=O)(=O)N2CCOCC2)ccc1F)N(CCc1ccccc1)Cc1ccccc1 | 9.3µM* | u | u | -17 | u | u
CCC(=O)O[C@@]1(C(=O)CCl)C(C)CC2C3CCC4=CC(=O)C=C[C@@]4(C)[C@]3(F)C(O)C[C@]21C (some centres undefined) | 6.7µM* | x | x | x | x | 3.4µM*
C#CCCCON=C1C[C@@H](O)[C@@H](O)[C@@H]2[C@H]3C(=O)N(C(C)(C)C)C(=O)[C@@H]3CC[C@H]12 | x | x | 12%[14.2 µM] | x | x | x
CC(=O)c1ccc(OCC(=O)N2CCN(S(=O)(=O)c3ccc(Br)s3)CC2)cc1 | u | 6% | 24% | -27 | u | u
N#Cc1cc2c(nc1SCC(=O)N1CCOCC1)CCCCC2 | 239% | u | -29% | -77* | 2% | x
NS(=O)(=O)c1ccc(-c2ccc(/C=N/NC(=O)c3ccc([N+](=O)[O-])cc3)o2)cc1 | 53% | x | x | 0 | 12% | 54%
Cn1c2ccccc2c(=O)c2c(=O)n(-c3ccc(F)cc3)c(-c3cccs3)nc21 | u | 11%[46.1 µM] | 13%[46.1 µM] | 0 | -13% | 5.2µM*
Cn1c(=O)c2c(ncn2CCOc2cccc(Br)c2)n(C)c1=O | 18% | x | x | -71* | u | -26%
CCOc1ccc(C2c3[nH]c4ccccc4c3C[C@H]3C(=O)N(C4CCN(Cc5ccccc5)CC4)CC(=O)N23)cc1OC (some centres undefined) | 4%[0.00184 µM] | x | x | 7 | u | u
CC(=O)c1ccc(OCCCC(=O)N2CCN(S(=O)(=O)c3cccs3)CC2)cc1 | u | -12% | 22% | -18 | u | 9.3µM*
Cc1ccc(NC(=O)Cn2nnc(C(=O)NCc3cccs3)c2N)cc1Cl | 37% | 0%[46.1 µM] | -24%[46.1 µM] | 1 | 1% | 9.3µM*
COc1cc(C(=O)N/N=C/c2sccc2C)cc(OC)c1OC | -13% | u | u | -87* | u | -13%
